Screens deposited in PubChem by several laboratories.
NTR1 agonist = agonists of human NTR1, primary screen, imaging, U2OS cells, beta-arrestin-GFP, high content; Neurotensin receptor type 1 (Homo sapiens), P30989; NTR1-U2OS beta-arrestin-GFP spot imaging, agonist mode; activation, % at 20 µM; hit rate 0.17% among 330,000;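 active = activation at or above 40% of the spot to cytoplasm intensity ratio, with at least 20 cells analyzed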;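 also: 0% = DMSO without peptide and 100% = 100 nM NTR1 peptide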
Cardio protect = cardioprotection against H2O2-induced cell death, primary screen, uHTS, H9c2 cells, ATPLite luminescence; H9c2 cardiomyocytes, H2O2 injury protection, 2 h; protection from H2O2 cell death, % at 20 µM; hit rate 0.63% among 360,000; AID 588492, 2011;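 active = compounds giving at least 50% protection of heart cells from peroxide-induced death in the single-dose screen, raw or plate-pattern-corrected value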;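 also: 0% = DMSO wells with peroxide and 100% = DMSO wells without peroxide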
GRIN3A LBD mod = binders of NR3A ligand-binding domain, primary screen, biophysical, differential scanning fluorimetry, uHTS | Glutamate receptor ionotropic, NMDA 3A (GRIN3A) ligand-binding domain | NR3A LBD differential scanning fluorimetry, Tm shift; 0% = protein alone, 100% = glycine-bound protein | Tm shift relative to glycine control, % at 25 µM | hit rate 2.5% among 340,000 | AID 1259313, 2017;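 active = melting temperature shift of at least 10% of the positive control shift, at one fixed dose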
Mot1-301 SUMO = yeast Mot1-301 growth rescue at high temperature, primary screen, SUMOylation pathway inhibitor project, S. cerevisiae, ATP luminescence, 38.5C. AID 2716, 2010. growth rescue, % at 18.8 µM. S. cerevisiae Mot1-301 growth rescue; percent above DMSO median, 100 means doubled. hit rate 1% among 320,000;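 active = every valid replicate shows activation above 250% relative to neutral control wells; inactive = the rest, any valid replicate at or below 250%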;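 also: OY570 slx delta 5 strain wells were the positive control but not used for scaling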
AHR activator = AHR activators, primary screen, cell-based, luminescence, luciferase reporter, human; Aryl hydrocarbon receptor (Homo sapiens), P35869; activation, % at 5 µM; hit rate 2.5% among 320,000; AHR-responsive luciferase reporter cells; in the data active = activation above about 47%;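 also: 0% = vehicle wells and 100% = reference agonist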
Target sequence (P35869 whole entry, looked up): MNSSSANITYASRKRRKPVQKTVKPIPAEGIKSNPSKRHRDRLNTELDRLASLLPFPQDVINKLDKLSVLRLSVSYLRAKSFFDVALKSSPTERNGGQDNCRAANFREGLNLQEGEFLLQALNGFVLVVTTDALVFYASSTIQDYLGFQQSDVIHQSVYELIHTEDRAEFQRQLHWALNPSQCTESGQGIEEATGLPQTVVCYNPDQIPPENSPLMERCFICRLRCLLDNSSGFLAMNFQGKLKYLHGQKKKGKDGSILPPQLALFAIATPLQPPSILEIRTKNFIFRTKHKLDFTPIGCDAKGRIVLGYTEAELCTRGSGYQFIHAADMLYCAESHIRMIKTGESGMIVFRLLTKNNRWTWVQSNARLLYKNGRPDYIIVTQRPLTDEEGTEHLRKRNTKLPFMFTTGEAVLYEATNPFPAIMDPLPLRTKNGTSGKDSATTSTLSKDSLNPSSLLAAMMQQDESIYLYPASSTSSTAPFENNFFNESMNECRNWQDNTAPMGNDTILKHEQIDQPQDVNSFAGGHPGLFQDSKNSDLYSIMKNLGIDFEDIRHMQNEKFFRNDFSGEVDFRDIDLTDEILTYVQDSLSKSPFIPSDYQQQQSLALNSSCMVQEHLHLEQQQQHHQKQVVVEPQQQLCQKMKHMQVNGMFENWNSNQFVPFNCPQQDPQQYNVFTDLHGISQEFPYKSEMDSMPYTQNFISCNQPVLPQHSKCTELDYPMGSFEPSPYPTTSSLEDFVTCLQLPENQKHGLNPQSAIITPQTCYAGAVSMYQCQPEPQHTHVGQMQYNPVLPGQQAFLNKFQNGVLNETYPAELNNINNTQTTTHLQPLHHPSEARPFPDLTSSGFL
AI-2 QS mod = Vibrio harveyi AI-2 quorum sensing modulators, primary screen, JMH597 strain, luminescence/OD600 ratio | Vibrio harveyi JMH597 AI-2 luminescence/OD600 ratio, 9 h; hits give low values; strain lacks LuxN and CqsS sensors; 0 = neutral-control median | activity change, % at 7.5 µM | hit rate 0.4% among 300,000; in the data active = activity change below about -75%, passing the limit was not always enough;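 also: luminescence divided by OD600 gain over 9 h not by final OD600 alone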
Active calls of the source: *; / = no result shown; ! = not confirmed by another sample. Only some compounds are listed: those with a hit (about 6.2% of all), similar ones and a draw of the others.

SMILES	NTR1 agonist	Cardio protect	GRIN3A LBD mod	Mot1-301 SUMO	AHR activator	AI-2 QS mod
Cc1c(-c2cccc(Cl)c2)nc2ccccc2c1C(=O)NC1CC1	1	1	-21	-4	/	23
COc1ccc(NC(=O)CC2C(=O)N(C)C(=S)N2Cc2ccc3c(c2)OCO3)cc1 (stereo unspecified)	0	-2	14*	-8	1	4
COc1ccc(Cn2nnc(C(=O)Nc3ccc(F)cc3)c2N)cc1	1	-7	-1	-17	13	-1
CC1(C)SC(=S)N(NC(=O)Nc2ccccc2)C1N(O)C(=O)Nc1cccc2ccccc12 (stereo unspecified)	6	-5	21*	12	11	4
COc1ccc(-c2cnc3c(NC=O)cc(-c4cccc(NS(C)(=O)=O)c4)cn23)cc1OC	/	105*	/	/	/	/
Cc1ccn2cc(-c3ccc(NC(=O)c4ccco4)cc3)nc2c1	2	-21	29*	8	-4	10
Cc1cc(C)nc(N/N=C/c2ccc(N3CCOCC3)cc2)n1	2	32	-2	-6	12	7
O=C(Nc1ccc2c(c1)C(=O)NC2=O)c1ccc(Cl)s1	3	6	1	-12	1	2
O=C(NCc1ccccc1)c1c[nH]c2ccccc2c1=O	0	8	-1	-2	-5	/
CCN(C(=O)c1cccc(S(=O)(=O)N2CCCCC2)c1)C1CCS(=O)(=O)C1 (stereo unspecified)	1	-2	-3	/	/	14
COc1cc(/C=C(/C#N)c2nc3ccccc3[nH]2)ccc1OCC(=O)Nc1ccccc1C	13	15	-1	12	7	/
COc1cc(/C=N/NC(=O)c2cccnc2)ccc1OCC(=O)Nc1ccccc1Cl	3	51*	-7	-9	6	-11
COc1ccc(NS(=O)(=O)c2cc([N+](=O)[O-])ccc2N/N=C/c2c(C)[nH]c3ccccc23)cc1	/	3	28*	/	/	/
O=C(c1ccoc1)N1CCN(c2cc(-c3ccncc3)nc3cc(-c4cccc(Cl)c4)nn23)CC1	/	71*	/	/	/	/
Nc1ncnc2c1ncn2[C@@H]1O[C@H](CNS(=O)(=O)c2cc(S(=O)(=O)c3ccccc3)cs2)[C@@H](O)[C@H]1O	4	-18	15*	/	/	/
COc1cccc(C2NC(c3cccc(OC)c3O)C(C)C(=O)C2C)c1O (stereo unspecified)	2	22	1	23	-3	24
COc1cc(/C=N/NC(=O)c2nnn(-c3nonc3N)c2C(C)C)ccc1OCc1ccccc1	6	0	35*	103	5	30
O=C(COC(=O)COc1ccc(Cl)cc1Cl)NC1CCCC1	0	1	1	/	/	/
COc1ccccc1N1CCN(C(=O)/C=C/c2c(Cl)nc3ccccn23)CC1	0	14	-15	-13	-1	5
Cc1nc(-c2ccccc2)sc1C(=O)Nc1ccc(S(N)(=O)=O)cc1	0	-12	12*	-2	0	14
O=C(/C=C/[C@H]1O[C@@H](n2ccc(=O)[nH]c2=O)[C@H](O)[C@@H]1O)NCCCc1ccccc1	/	-2	/	/	/	/
O=C(c1cnn2c(C(F)F)cc(-c3ccccc3)nc12)N1CCOCC1	0	4	4	8	-1	25
Cc1cc(Br)cc(C=Nc2ccc(N3CCOCC3)cc2)c1O	1	84*	1	59	9	18
COc1cc(OC)cc(-c2noc([C@@H]3O[C@H](CO)[C@@H](O)[C@H]3O)n2)c1	/	6	/	/	/	/
Cc1ccccc1-n1nnnc1SCC(=O)NC1CC1	1	0	2	10	0	/
SMILES	NTR1 agonist	Cardio protect	GRIN3A LBD mod	Mot1-301 SUMO	AHR activator	AI-2 QS mod
CCCCn1ccnc1C(=O)c1cccc(S(=O)(=O)N2CC(C)CC(C)C2)c1 (stereo unspecified)	6	-18	16*	/	1	20
COC(=O)c1cccc(C(=O)N2CCCC(CCC(=O)N(C)CCc3ccccn3)C2)c1 (stereo unspecified)	0	4	2	431	2	19
Oc1[nH]c2ccc(Br)cc2c1N=Nc1ccc(F)cc1	10	-8	30*	36	62*	-3
CC(=O)c1cc2c(cc1N/C(=N/S(=O)(=O)c1ccccc1)c1ccc(Cl)cc1)OCO2	15	0	-12	5	94*	15
FC(F)Oc1ccc(NC(=S)NCc2ccccc2)cc1	6	-3	4	133	3	-13
O=C1CCCC2=C1C1(CCCC1)N=C(Nc1nc3cc(-c4ccccc4)ccc3o1)N2	/	-18	/	/	/	/
S=C(Nc1ccccc1)Nc1ccc(OCc2ccc(Cl)cc2Cl)cc1	1	-6	14*	9	-9	7
O=C(Nc1cccnc1)c1ccc2ccccc2c1O	-1	-12	-7	-3	48*	3
CN(C)CCCNCCCNC(=O)c1ccco1	0	-2	11*!	-21	1	17
CC(Sc1nc2ccccc2c(=O)n1CCCN1CCOCC1)C(=O)N1CCc2ccccc21 (stereo unspecified)	/	0	1	/	/	/
O=C(/C=C/c1ccco1)NC(=S)Nc1cc(-c2nc3ccccc3s2)ccc1Cl	/	-2	18*	13	30	/
CCOC(=O)c1c(NC(C)=O)sc(/C(C)=N/Nc2ccc(C(=O)O)cc2)c1C	0	4	-2	18	0	5
[O-][n+]1ccccc1/C=C/c1ccccc1	0	-3	0	160	-6	18
COc1ccc(Nc2nnc(C)c3ccccc23)cc1C(N)=O	0	11	1	-16	24	30
FC(F)(F)c1nnc2ccc(N3CCCC3)nn12	3	52*	-8	-4	0	13
O=C(N/N=C/c1cc2cc3c(cc2nc1Cl)OCO3)c1ccncc1	0	-4	3	0	64*	27
O=C(CCSc1ccccc1)Nc1ccc(S(=O)(=O)Nc2ncccn2)cc1	0	15	-1	-2	0	-79*
O=C(/C=C/c1ccc(Cl)cc1Cl)NCc1ccncc1	0	20	0	189	3	-32
C/C(CC(=O)Nc1ccc(Cl)c(C(F)(F)F)c1)=N\NC(=O)c1cc2ccccc2cc1O	-1	15	30*	4	3	28
N#Cc1cccc(NC(=O)CSc2nnc(-c3n[nH]c4ccccc34)o2)c1	1	2	71*	-15	42	37
CSc1ncnc2c1ncn2CCCNCc1ccccn1	/	8	/	/	/	/
CN1CCC(Oc2ccccc2Sc2ccccc2)CC1	3	10	-1	74	-6	37
